Results as given in PubChem BioAssay (Tox21).
Records with an inconclusive call do not appear. Values without a mark were called inactive. Calls of active or inactive are those of the source. The call rests on the fitted dose curve; in most records, active means well fitted cell-killing curve with a large enough effect in the repeat runs; inconclusive means weak or mixed curves, or effect the other way; inactive means no such curve, though single readings can be large or run the other way.

Experiment: qHTS assay to identify small molecule antagonists of the glucocorticoid receptor (GR) signaling pathway - cell viability counter screen (AID 720693); further: nearly all actives have a fitted effect of over 55% in size
Conditions: GR-bla HeLa viability, CellTiter-Glo luminescence, 18 h, with 5 nM dexamethasone present; series mostly up to 58.5 µM; viability change, negative = cytotoxic: at the top concentration
On the % scale 0 is the no-effect control and ±100 the full control effect.

Row | SMILES | viability change, negative = cytotoxic | Potency
1 | O=C1OC(CN2CCOCC2)CN1/N=C/c1ccc([N+](=O)[O-])o1 (configuration not stated) | 10.4% [at 27 µM] | 
2 | C=CC(=O)OCCOCCOC(=O)C=C | 22.9% [at 78.9 µM] | 
3 | CC(COCCO)OCCO (configuration not stated) | -0.491% | 
4 | Cc1cccc(C)c1NC(=O)CN(CC(=O)O)CC(=O)O | 15.3% | 
5 | CN(Cc1ccc(C(C)(C)C)cc1)Cc1cccc2ccccc12 | -0.288% | 
6 | CCCCC(CC)COC(=O)COc1ccc(Cl)cc1Cl (configuration not stated) | -6.79% [at 78.9 µM] | 
7 | CNC(=O)CN(CCN(CCN(CC(=O)[O-])CC(=O)NC)CC(=O)[O-])CC(=O)[O-].O.[Gd+3] |  | inactive
8 | c1ccc(CNCCNCc2ccccc2)cc1 | -0.475% | 
9 | OCc1cc(C(O)CNCCCCCCOCCCCc2ccccc2)ccc1O (configuration not stated) |  | inactive
10 | CCC(C)c1cc(C(C)(C)C)c(O)c(C(C)(C)C)c1 (configuration not stated) | -0.447% | 
11 | C[C@@H]1C[C@H]2O[C@@]3(O[C@@H]2C(C)(C)O)[C@H](O)[C@@]2(C)[C@@H]4CC[C@H]5C(C)(C)[C@@H](O[C@@H]6OC[C@@H](O)[C@H](O)[C@H]6O)CC[C@@]56C[C@@]46CC[C@]2(C)[C@@H]13 | -0.447% | 
12 | COc1ccc(S(=O)(=O)N2C(=O)[C@@](c3ccccc3OC)(N3C[C@H](O)C[C@H]3C(=O)N(C)C)c3cc(Cl)ccc32)c(OC)c1 | 4.56% | 
13 | CC1=CC[C@H](C(C)C)C=C1 | -14.2% | 
14 | CCCCCCCCCCCc1ccccc1 | -5.54% | 
15 | CC(C)CC(=O)C1C(=O)c2ccccc2C1=O | 5.86% | 
16 | N=c1ccn2c(n1)O[C@H]1[C@H](O)[C@@H](CO)O[C@H]12 |  | inactive
17 | CCOC(=O)NCCOc1ccc(Oc2ccccc2)cc1 | 19.6% | 
18 | Nc1ccccc1S(=O)(=O)c1ccccc1 | 10.3% | 
19 | CC(C)=CCC/C(C)=C/CC/C(C)=C/CO | -18.9% | 

Row | SMILES | viability change, negative = cytotoxic | Potency
20 | CCN(CC)CCOC(=O)C(c1ccccc1)C1CCCCC1 (configuration not stated) | -0.286% | 
21 | CCCCO |  | inactive
22 | O=C(O)C(S)C(S)C(=O)O (configuration not stated) | 9.38% | 
23 | COc1cc(Cl)ccc1Oc1ccc(Cl)cc1Cl | -0.988% | 
24 | COC(C)(C)CCO | 2.31% | 
25 | C=C(C)C(=O)OCCO | -0.854% [at 78.9 µM] | 
26 | CCCCCCCCCCCCCCCCOS(=O)(=O)O | 1.27% | 
27 | C/C=C/C=C/CO | 7.35% | 
28 | CN1CCN(C(c2ccccc2)c2ccccc2)CC1 | 2.42% [at 27 µM] | 
29 | CCCOC(C(=O)OC1CCN(C)CC1)(c1ccccc1)c1ccccc1 | -12.7% | 
30 | NCC(=O)O | -0.435% | 
31 | CCCCc1nc2cccnc2n1Cc1ccc(-c2ccccc2-c2nnn[nH]2)cc1 | 21.4% | 
32 | C=CC(=O)OCCOc1ccccc1 | -15% | 
33 | O=C(OCCCCCCOC(=O)c1ccccc1)c1ccccc1 | -0.187% | 
34 | Cc1nn(C)c(Oc2ccccc2)c1/C=N/OCc1ccc(C(=O)OC(C)(C)C)cc1 | -21.3% | 
35 | Nc1ncn([C@H]2C[C@H](O)[C@@H](CO)O2)c(=O)n1 | -1.07% | 
36 | COc1ccc(C(=O)Nc2nc3ccccc3c(NCc3ccccc3)c2C#N)cc1 | -10.5% | 
37 | O=[N+]([O-])c1cccc(S(=O)(=O)O)c1 | -6.96% [at 78.9 µM] | 
